In PubChem BioAssay (NCATS):
Inconclusive results are not listed. A number with no mark means an inactive call. The source made the active and inactive calls. Calls come from the whole dose curve.

Test: A High-Content qHTS Against Drug Library for the Identification of Small Molecules that Inhibit DYT1 Early Onset Primary Dystonia-Associated Cell Pathology (AID 1645839)
Details: HEK293 Flp-In EGFP-delE TorsinA, punctate imaging, 48 h; series mostly up to 91.7 µM; % pathology change, negative = correction: at the top concentration
Source text: Nicole Calakos M.D., Ph.D.
Duke University School of Medicine, Durham, NC
In DYT1 dystonia due to delGAG in the TOR1A gene, there is a robust and widely replicated finding of TorsinA protein mislocalization caused when the mutant protein is in excess of the wildtype protein (1-7). Stable HEK293 cell lines were created that replicate this phenomenon. Inducible expression of an EGFP-hu delE TorsinA encoding cDNA causes pronounced punctate cellular distribution. […] This phenotypic difference in EGFP-huTorsinA fusion protein distribution serves as an indicator of cell pathology. […] RNAi screen results with the assay were validated in DYT1 patient cell phenotypes, intersected with a known dystonia gene, and led to discovery of new human genetic dystonia associations.
The bioassay described herein is a high-content image screen with two readouts. The "%pathology" readout is the primary qHTS data channel, while the "cellcount" is the counterscreen qHTS channel. Desired active compounds are those that show inhibition in %pathology channel but no activity or minimal toxicity in cellcount readout.
1. Kustedjo, K., Bracey, M.H., and Cravatt, B.F. (2000). […] J. Biol. Chem. 275, 27933 - 27939.
2. Bragg, D.C., Kaufman, C.A., Kock, N., and Breakefield, X.O. (2004). Inhibition of N-linked glycosylation prevents inclusion formation by the dystonia-related mutant form of torsinA. Mol. Cell. Neurosci. 27, 417 - 426.
3. Gonzalez-Alegre, P., and Paulson, H.L. (2004). Aberrant Cellular Behavior of Mutant TorsinA Implicates Nuclear Envelope Dysfunction in DYT1 Dystonia. J. Neurosci. 24, 2593 - 2601.
4. Goodchild, R.E., and Dauer, W.T. (2004). Mislocalization to the nuclear envelope: an effect of the dystonia-causing torsinA mutation. Proc. Natl. Acad. Sci. U. S. A. 101, 847 - 852.
5. Kock, N., Allchorne, A.J., Sena-Esteves, M., Woolf, C.J., and Breakefield, X.O. (2006). RNAi blocks DYT1 mutant torsinA inclusions in neurons. Neurosci. Lett. 395, 201 - 205.
6. Hewett, J.W., Nery, F.C., Niland, B., Ge, P., Tan, P., Hadwiger, P., Tannous, B.A., Sah, D.W.Y., and Breakefield, X.O. (2008). siRNA knock-down of mutant torsinA restores processing through secretory pathway in DYT1 dystonia cells. Hum. Mol. Genet. 17, 1436 - 1445.
7. Calakos, N., Patel, V.D., Gottron, M., Wang, G., Tran-Viet, K.N., Brewington, D., Beyer, J.L., Steffens, D.C., Krishnan, R.R., and Zuchner, S. (2010). Functional evidence implicating a novel TOR1A mutation in idiopathic, late-onset focal dystonia. J. Med. Genet. 47, 646 - 650.
8. Rittiner* JE, Caffall* ZF, Hernandez-Martinez R, Sanderson SM, Pearson JL, Tsukayama KK, Liu AY, Xiao C, Tracy S, Shipman MK, Hickey P, Johnson J, Scott B, Stacy M, Saunders-Pullman R, Bressman S, Simonyan K, Sharma N, Ozelius LJ, Cirulli ET, Calakos N. Functional Genomic Analyses of Mendelian and Sporadic Disease Identify Impaired eIF2alpha Signaling as a Generalizable Mechanism for Dystonia. Neuron. 2016 Dec 21;92(6):1238-1251. doi: 10.1016/j.neuron.2016.11.012. Epub 2016 Dec 8. PMID: 27939583; PMCID: PMC5320521.
High-content, High-throughput Drug Screening Assay
The TorsinA mislocalization assay was modified from the previously published assay to accommodate compound testing in 1536 well format.1 Briefly, Flp-In T-REx 293 cells from Invitrogen in which a single copy of a cDNA is recombined into a specific genomic locus was used to create tetracycline-inducible expression of cDNA encoding either EGFP-hTOR1A (WT) or EGFP-delE hTOR1A (DYT1). WT and DYT1 cells were diluted to a concentration of 2 x 10^5 cells/mL in reduced serum media (DMEM High Glucose containing 1% tetracycline-tested FBS, 2 mM L-Glutamine, and 1% Penicillin/Streptomycin). 4 µl of WT cells and 4 µl of DTY1 cells were added to column 1 and columns 2-48, respectively, of a poly-D-lysine-coated, low base, black, clear bottom 1536 well plate (Corning, Corning, NY) using the BioRAPTR FRD Microfluidic Workstation (Beckman Coulter, Indianapolis, IN). The final cell number was 800 cells/well. […]
Potency is the fitted concentration of half-maximal effect.

| SMILES | % pathology change, negative = correction | Potency |
| --- | --- | --- |
| CCOCCOC(C)=O | 12.8% | – |
| CCC1(CCC(C)C)C(=O)NC(=O)NC1=O | 2.79% | – |
| CCCCC(CC)COC(=O)c1ccccc1C(=O)OCC(CC)CCCC (stereo not given) | 10.9% | – |
| O=[N+]([O-])c1c(Cl)c(Cl)cc(Cl)c1Cl | -10.6% | – |
| O=[N+]([O-])/N=C1\NCCN1Cc1ccc(Cl)nc1 | 8.62% [at 46.1 µM] | – |
| CCCCCCCCCCCCCCCC[N+](C)(C)C | – | 12.6 µM (active) |
| Cc1cc(O)ccc1Cl | 0.684% [at 46.1 µM] | – |
| CN[C@@H](C)[C@H](O)c1ccccc1 | 8.8% [at 46.1 µM] | – |
| O=C(O)C(Cl)Cl | 6.24% [at 46.1 µM] | – |
| CC(Cc1ccc(O)cc1)NCC(O)c1cc(O)cc(O)c1 (stereo not given) | 16.8% [at 46.1 µM] | – |
| COCCOCCO | 17.1% | – |
| C1CCC(NC2CCCCC2)CC1 | 15.5% [at 46.1 µM] | – |
| c1cc2ccc3cccc4ccc(c1)c2c34 | 16.5% [at 104 µM] | – |
| CC[N+]1(CCOC(=O)C(O)(c2ccccc2)c2ccccc2)CCCCC1 | 0.837% [at 46.1 µM] | – |
| Nc1c(Cl)c(Cl)c(Cl)c(Cl)c1Cl | 27.3% | – |
| O=[N+]([O-])c1cc([N+](=O)[O-])c2ccccc2c1 | -22.2% | – |
| CS(=O)(=O)c1ccc(C(=O)C2C(=O)CCCC2=O)c([N+](=O)[O-])c1 | -17% | – |
| S=C(SSC(=S)N1CCCCC1)N1CCCCC1 | -27% [at 46.1 µM] | – |
| CO/C=C(/C(=O)OC)c1ccccc1Oc1cc(Oc2ccccc2C#N)ncn1 | -12.6% | – |
| CCC(=O)O[C@@H]1C=C2CCC3C(CCC4(C)C3CC[C@@H]4OC(=O)CC)C2CC1 (stereo not given in full) | 0.31% [at 46.1 µM] | – |

| SMILES | % pathology change, negative = correction | Potency |
| --- | --- | --- |
| CCCCOC(=O)c1ccccc1C(=O)OCc1ccccc1 | 14.7% | – |
| O=C(O)COc1ccccc1 | 15.4% [at 46.1 µM] | – |
| OCCCBr | 20.1% | – |
| CC(=O)[O][Hg][c]1ccccc1 | – | 2.82 µM (active) |
| Fc1cc(Br)ccc1CBr | -1.2% [at 46.1 µM] | – |
| CCCN(CCC)c1c([N+](=O)[O-])cc(S(N)(=O)=O)cc1[N+](=O)[O-] | – | 28.2 µM (active) |
| Oc1ccc2c3c1O[C@H]1[C@@H](O)C=C[C@H]4[C@@H](C2)NCC[C@@]341 | -1.21% [at 104 µM] | – |
| C=CCC1=C(C)C(OC(=O)C2C(C=C(C)C)C2(C)C)CC1=O (stereo not given) | -23.3% | – |
| CCOP(=O)(NC(C)C)Oc1ccc(SC)c(C)c1 (stereo not given) | -8.21% | – |
| CCO/N=C(\CC)C1=C(O)CC(c2c(C)cc(C)cc2C)CC1=O (stereo not given) | -21.5% | – |
| O=S(=O)(c1ccc(Cl)cc1)c1ccc(Cl)cc1 | 19.8% | – |
| COC(C)(C)CCCC(C)C/C=C/C(C)=C/C(=O)OC(C)C (stereo not given) | 0.191% [at 46.1 µM] | – |
| O=C(Nc1ccccc1-c1ccc(Cl)cc1)c1cccnc1Cl | -24.3% | – |
| O=S(=O)(O)C(F)(F)C(F)(F)C(F)(F)C(F)(F)F | 22.4% [at 104 µM] | – |
| CC1=C(C(=O)O)N2C(=O)[C@@H](N)[C@H]2SC1 | 1.33% [at 19.1 µM] | – |
| CC(C)(C)C(O)C(Oc1ccc(Cl)cc1)n1cncn1 (stereo not given) | -16.3% | – |
| CC(C)NCC(O)c1ccc([N+](=O)[O-])cc1 (stereo not given) | 9.49% [at 46.1 µM] | – |
| Cc1ccc(Cl)c(O)c1 | 0.915% [at 46.1 µM] | – |
| COC(=O)c1cncn1C(C)c1ccccc1 (stereo not given) | -0.762% [at 46.1 µM] | – |
| O=C(O)CCCOc1ccc(Cl)cc1Cl | -13.6% | – |
